Hit rate of the full screen: of about 5,500 compounds, about 2,000 (36%) were called active. Roughly 18% stayed inconclusive and do not appear here. This is one part of the list. Unmarked numbers belong to inactive results. No stated cut-off is given here; in the data, active means normalized growth mostly below about 0.91 (no sharp cut-off); inconclusive means no clear call, values can overlap the other calls; inactive means mostly above about 0.92.
Experiment: chemical genetic growth profiling, strain panel (AID 1159580);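 further: tested at 20 µM; growth read once vehicle control cultures reached saturation at 30 °C; 1 = growth at the plate median or of vehicle wells; lower values mean less growth of the strain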
Conditions: S. cerevisiae deletion strains, growth OD
[1] = locus YDR150W, strain NUM1, active compounds read low
[2] = locus YNL153C, strain GIM3, active compounds read low
[3] = locus YNL322C, strain KRE1, active compounds read low
[4] = locus YPL055C, strain LGE1, active compounds read low
[5] = locus YPL241C, strain CIN2, active compounds read low
[6] = locus YAL040C, strain CLN3, active compounds read low
[7] = locus YCL061C, strain MRC1 (second series), active compounds read low
[8] = locus YDR363W, strain ESC2, active compounds read low
[9] = locus YER002W, strain NOP16, active compounds read low
[10] = locus YNL128W, strain TEP1, active compounds read low
[11] = locus YNL175C, strain NOP13, active compounds read low
[12] = locus YNL197C, strain WHI3, active compounds read low
[13] = locus YNL224C, strain SQS1, active compounds read low
[14] = locus YOR083W, strain WHI5 (second series), active compounds read low

In the case of `COc1ccc(/C=C2/C(=O)N(c3cccc(Cl)c3)N=C2C)cc1`, the normalized growth (locus YAL013W, strain DEP1, active compounds read low) is reported as 0.983, the normalized growth (locus YBR229C, strain ROT2, active compounds read low) is reported as 0.963 and the normalized growth (locus YDL101C, strain DUN1, active compounds read low) is reported as 1. For the same compound, the normalized growth (locus YDL134C, strain PPH21, active compounds read low) was 0.991, the normalized growth [1] was 1 and the normalized growth (locus YEL061C, strain CIN8, active compounds read low) was 0.964. For the same compound, the normalized growth (locus YGR078C, strain PAC10, active compounds read low) was 0.962, the normalized growth (locus YHR030C, strain SLT2, active compounds read low) was 0.53 (active) and the normalized growth (locus YHR087W, strain rtc3, active compounds read low) was 0.866 (active). For the same compound, the normalized growth (locus YJL187C, strain SWE1, active compounds read low) was 0.921 (active), the normalized growth (locus YJR043C, strain POL32, active compounds read low) was 1.03 and the normalized growth (locus YJR075W, strain HOC1, active compounds read low) was 0.934. For the same compound, the normalized growth (locus YLR039C, strain RIC1, active compounds read low) was 0.62 (active), the normalized growth (locus YLR058C, strain SHM2 (second series), active compounds read low) was 0.963 and the normalized growth (locus YLR085C, strain ARP6, active compounds read low) was 0.744 (active). For the same compound, the normalized growth (locus YLR262C, strain YPT6, active compounds read low) was 0.699 (active), the normalized growth (locus YML094W, strain GIM5, active compounds read low) was 0.865 (active) and the normalized growth (locus YMR219W, strain ESC1, active compounds read low) was 0.938 (active). The normalized growth (locus YMR263W, strain SAP30, active compounds read low) was 0.989, the normalized growth [2] was 0.999 and the normalized growth (locus YNL298W, strain CLA4 (second series), active compounds read low) was 0.839. For the same compound, the normalized growth [3] was 0.973, the normalized growth (locus YNR030W, strain Alg12, active compounds read low) was 0.88 (active) and the normalized growth (locus YOL006C, strain TOP1, active compounds read low) was 0.849. For the same compound, the normalized growth [4] was 0.961, the normalized growth [5] was 0.897 and the normalized growth (locus YPR135W, strain CTF4, active compounds read low) was 0.599 (active).

With `Cn1c(=O)c2c(nc(/C=C/c3cccc(Cl)c3)n2C)n(C)c1=O` the normalized growth [6] was 0.996, the normalized growth [7] was 0.981 and the normalized growth [8] was 1.05. It also gave a normalized growth [9] of 1.01, a normalized growth (locus YGR229C, strain SMI1, active compounds read low) of 0.996 and a normalized growth [10] of 0.993. For the same compound, the normalized growth [2] was 0.946, the normalized growth [11] was 0.969 and the normalized growth [12] was 0.954. It also gave a normalized growth [13] of 0.995, a normalized growth [3] of 1.02 and a normalized growth [14] of 0.964. The normalized growth [4] was 1.03 and the normalized growth [5] was 0.995.

In the case of `Cn1cc(C(=O)OCC2CCN(CCNS(C)(=O)=O)CC2)c2ccccc21`, the normalized growth [6] is reported as 1, the normalized growth [7] is reported as 1.01 and the normalized growth [1] is reported as 1.01. The normalized growth [8] was 1, the normalized growth [9] was 1.01 and the normalized growth (locus YMR307W, strain GAS1, active compounds read low) was 1. The normalized growth [10] was 1.03, the normalized growth [2] was 1.04 and the normalized growth [11] was 1.05. For the same compound, the normalized growth [12] was 1.06, the normalized growth [13] was 1.05 and the normalized growth [14] was 1.03.
